In the library only some 1.1% were active in any assay of this set; here they are far more common.
Y pestis TopoI = Yersinia pestis topoisomerase I inhibitors, primary screen, biochemical, cleavage product accumulation, plate reader, single point; Y. pestis Topo-I cleavage product accumulation; hit rate 0.064% among 360,000; activity, % at 10 µM; AID 504884, 2011; DNA topoisomerase I (Yersinia pestis CO92); in the data active = activity above about 50%, passing the limit was not always enough; inconclusive = no clear call, values can overlap the other calls
BJeLR viability = MLPCN primary cell-based screen for lethality selective to Ras in HRASV12 cells; BJeLR (HRASV12) viability, CellTiter-Glo ATP luminescence, 48 h; inhibition, % (test concentration not listed); hit rate 0.17% among 300,000; in the data active = inhibition above about 50%; inconclusive = no clear call, values can overlap the other calls
PfHsp40 rescue = rescue of yeast from PfHsp40 toxicity, primary screen, S. cerevisiae, ATP luminescence; S. cerevisiae expressing PfHsp40, growth rescue; growth rescue, % at 12.5 µM; hit rate 0.68% among 340,000; AID 504582, 2011; in the data active = growth rescue above about 28%, passing the limit was not always enough; inconclusive = no clear call, values can overlap the other calls;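 note: yeast W303a lacking pdr1 and pdr3 grown in galactose medium; growth measured after three days at 30 °C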
SARS 3CLpro inh = SARS-CoV 3CLpro protease inhibitors, primary screen, biochemical, quenched FRET | Replicase polyprotein 1ab (Severe acute respiratory syndrome coronavirus), P0C6X7 | AID 1706, 2009 | inhibition, % at 6 µM | hit rate 0.14% among 290,000 | recombinant SARS-CoV 3CLpro, quenched FRET peptide cleavage; in the data active = inhibition above about 12%
Mtb BioA inh = M. tuberculosis BioA enzyme inhibitors, primary screen, biochemical, plate reader, single point, HTS | 7,8-diaminopelargonic acid synthase BioA (Mycobacterium tuberculosis) | purified M. tuberculosis BioA enzyme | inhibition, % at 9.99 µM | hit rate 0.096% among 360,000 | AID 602481, 2012; in the data active = inhibition above about 40%; inconclusive = no clear call, values can overlap the other calls
MazF activator = activators of E. coli MazEF toxin-antitoxin RNase, primary screen, biochemical, fluorescence, uHTS; activation, % at 20 µM; FAM/BHQ RNA-DNA oligo cleavage fluorescence, 5 h; Endoribonuclease toxin MazF (Escherichia coli (strain K12)), P0AE70; hit rate 0.32% among 350,000; AID 504720, 2011; in the data active = activation above about 50%
Target sequence (P0AE70 whole entry, looked up): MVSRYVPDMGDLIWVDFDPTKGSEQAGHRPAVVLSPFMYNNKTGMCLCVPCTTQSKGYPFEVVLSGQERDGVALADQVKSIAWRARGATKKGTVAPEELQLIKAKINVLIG
Active calls of the source: *; ! = not confirmed by another sample.

How did CO[C@@H]1CN(C)C(=O)c2cc(NC(=O)NC3CCCCC3)ccc2OC[C@H](C)N(C)C[C@H]1C do in these assays?
Mtb BioA inh: -0.2

Results for COC1CCC(OC2CC(C3(C)CCC4(CC(O)C(C)C(C(C)/C=C(\C)C(=O)C(C)CC(C)C(=O)O)O4)O3)OC3(OC(C4OC(O)(CO)C(C)CC4C)CC3C)C2C)OC1C (stereo not drawn) ?
Y pestis TopoI: 43.8; PfHsp40 rescue: 219.6*; MazF activator: 6.0

How did CN(C)c1ccc(N=Cc2nc(-c3ccccc3)oc2OC(=O)c2cccc(Cl)c2)cc1 do in these assays?
Y pestis TopoI: 5.6; BJeLR viability: 2.3; PfHsp40 rescue: 0.7; SARS 3CLpro inh: 4.2; MazF activator: 125.8*

What do the screens show for `CC(C)c1ccc(S(=O)(=O)/N=C2/C=C(Sc3ncn[nH]3)C(=O)c3ccccc32)cc1`?
Y pestis TopoI: -18.9; PfHsp40 rescue: -0.6; SARS 3CLpro inh: 7.7; MazF activator: -2.6

Results for COc1ccc2c(c1)c1nc3ccccc3nc1n2Cc1ccc(OC)c(OC)c1 ?
Y pestis TopoI: 28.3; BJeLR viability: 15.0; PfHsp40 rescue: -0.9; SARS 3CLpro inh: -0.5; MazF activator: 115.7*

What do the screens show for `COc1ccc(NC(=O)Nc2ccc3c(c2)C(=O)N([C@@H](C)CO)C[C@@H](C)[C@@H](CN(C)S(=O)(=O)c2ccc(C)cc2)OCCCC[C@@H](C)O3)cc1`?
Mtb BioA inh: -6.5

How did CN(C)S(=O)(=O)c1cccc(-c2nn(-c3ccccc3)cc2/C=C(\C#N)c2nc3ccccc3[nH]2)c1 do in these assays?
Y pestis TopoI: -4.0; BJeLR viability: 0.4; PfHsp40 rescue: 0.0; SARS 3CLpro inh: 0.1; Mtb BioA inh: -0.1; MazF activator: -35.3

How did O=C1Cc2ccccc2C(c2ccccc2)N1 (stereo not drawn) do in these assays?
Y pestis TopoI: 1.1; BJeLR viability: 1.1; PfHsp40 rescue: -0.7; SARS 3CLpro inh: 2.5; Mtb BioA inh: 0.4; MazF activator: 3.6

How did O=S(=O)(O)c1ccc(N=Nc2ccccc2)cc1 do in these assays?
Y pestis TopoI: -18.2; BJeLR viability: 4.5; PfHsp40 rescue: -1.3; SARS 3CLpro inh: 5.5; Mtb BioA inh: 1.1; MazF activator: -27.1

Results for COc1ccc(-n2c(C)cc(C(=O)Cn3nc(C(=O)O)c4ccccc4c3=O)c2C)cc1 ?
Y pestis TopoI: -1.2; BJeLR viability: -14.2; PfHsp40 rescue: -0.4; SARS 3CLpro inh: 1.4; MazF activator: -10.7

Results for CCCC#Cc1ccc2c(c1)O[C@@H](CN(C)C(=O)c1cnccn1)[C@H](C)CN([C@@H](C)CO)S2(=O)=O ?
Mtb BioA inh: -1.8

Results for Nc1nc(=O)n(C2OC(CO)C(O)C2O)cc1F (stereo not drawn) ?
Mtb BioA inh: 0.0

Results for CCCCCCCN(C(=O)CCl)c1cccc(C)c1 ?
Y pestis TopoI: 8.8; BJeLR viability: 91.9*; PfHsp40 rescue: -0.5; SARS 3CLpro inh: 5.5; Mtb BioA inh: 0.9; MazF activator: -2.6

Results for CCN(CC)c1ccc(C=Nc2ccc(N(C)C)cc2)c(O)c1 ?
Y pestis TopoI: -9.3; BJeLR viability: -1.2; PfHsp40 rescue: -0.4; SARS 3CLpro inh: -0.9; MazF activator: 532.4*

How did CCC(C)n1ncn(-c2ccc(N3CCN(c4ccc(OCC5COC(Cn6cncn6)(c6ccc(Cl)cc6Cl)O5)cc4)CC3)cc2)c1=O (stereo not drawn) do in these assays?
Y pestis TopoI: 17.6; BJeLR viability: 5.5; PfHsp40 rescue: 181.2*!; SARS 3CLpro inh: -1.4; Mtb BioA inh: -1.7; MazF activator: 0.7

How did C[C@H](CO)N1C[C@H](C)[C@@H](CN(C)Cc2cccc(C(=O)O)c2)Oc2ncc(-c3ccccc3F)cc2C1=O do in these assays?
Mtb BioA inh: -5.1

Results for Cc1noc(C)c1NC(=O)N[C@H]1CC[C@@H](CC(=O)NCCCN(C)C)O[C@@H]1CO ?
Mtb BioA inh: -1.2

What do the screens show for `CC(=NNC(=S)N1CCCCC1)c1cccc(C)n1`?
Y pestis TopoI: 4.4; PfHsp40 rescue: -0.5; MazF activator: 3.5

What do the screens show for `Cc1cc(C)c(OCC(=O)Nc2ccc(NC(=O)c3ccco3)cc2)c([N+](=O)[O-])c1`?
Y pestis TopoI: -4.0; PfHsp40 rescue: -1.7; SARS 3CLpro inh: -0.9; Mtb BioA inh: -3.1; MazF activator: 1.2

Results for C[C@@H]1CC[C@@]23COC(=O)C2=CCC[C@@H]3[C@@]1(C)CC/C(=C/CO)CO ?
Y pestis TopoI: 2.3; PfHsp40 rescue: -0.2; Mtb BioA inh: 2.3; MazF activator: -0.6

How did CO[C@@H]1CN(C)C(=O)c2cc(NC(=O)C3CC3)ccc2OC[C@H](C)N(C(=O)c2cnccn2)C[C@H]1C do in these assays?
Mtb BioA inh: 0.6

What do the screens show for `OCCOCCn1c(C2CCCN2c2nc(-c3ccc(F)cc3)cs2)nc2cc(Cl)c(Cl)cc21` (stereo not drawn)?
Y pestis TopoI: 23.2; BJeLR viability: -5.6; PfHsp40 rescue: 143.4*; Mtb BioA inh: -0.7; MazF activator: -2.8

Results for O=C(C[C@@H]1CC[C@H]2[C@@H](COC[C@@H](O)CN2Cc2nccs2)O1)NCc1ccc(Oc2ccccc2)cc1 ?
Mtb BioA inh: -0.1

What do the screens show for `Cc1cc(OCC(=O)NCc2ccc(S(N)(=O)=O)cc2)c2c3c(c(=O)oc2c1)CCC3`?
Y pestis TopoI: 1.0; BJeLR viability: 1.9; PfHsp40 rescue: -0.4; SARS 3CLpro inh: -1.0; Mtb BioA inh: -0.2; MazF activator: 71.9*

What do the screens show for `Oc1ccc2ccccc2c1-c1sc(Nc2ccccc2)n[n+]1-c1ccc(F)cc1`?
Y pestis TopoI: 99.4*; BJeLR viability: 14.7; PfHsp40 rescue: -0.6; SARS 3CLpro inh: 6.2; Mtb BioA inh: -0.2; MazF activator: active

Results for N#CC1=C(N)Oc2cc(N)ccc2C1c1cccc(Br)c1 (stereo not drawn) ?
Y pestis TopoI: 1.1; BJeLR viability: 55.8*; PfHsp40 rescue: 1.7; SARS 3CLpro inh: 2.9; Mtb BioA inh: -1.3; MazF activator: -20.4

How did COc1ccc2nc(NC(=S)N(C)C)sc2c1 do in these assays?
Y pestis TopoI: -9.0; BJeLR viability: 30.2; PfHsp40 rescue: 99.1*; SARS 3CLpro inh: 6.1; Mtb BioA inh: 1.6; MazF activator: -2.3

What do the screens show for `O=C(NN=Cc1cc(=O)[nH]c(=O)[nH]1)c1ccncc1`?
Y pestis TopoI: 7.5; PfHsp40 rescue: 29.6*; MazF activator: 7.3

Screens deposited in PubChem BioAssay by several laboratories.
